Experimental data published in PubChem BioAssay (Tox21).
Results filed as inconclusive are left out. Calls of active or inactive are those of the source. Unless noted, calls follow the shape of the dose curve; as a rule, active = well fitted curve in the direction sought with a large enough effect in the repeat runs; inconclusive = weak or mixed curves; inactive = no such curve, though single readings can be large; an effect the other way counts as inactive or inconclusive.

Tests used:
[1] = qHTS assay for small molecules that induce genotoxicity in human embryonic kidney cells expressing luciferase-tagged ATAD5 (AID 651632); details: HEK293T ATAD5-luciferase induction, 16 h; series mostly up to 83.3 µM; also: nearly all actives have a fitted effect of over 15% in size
Outline: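 Luminescence read-out: after 16 hr compound exposure at 37C, ATAD5-luciferase HEK293T cells received Amplite, 30 min RT, then CCD imaging. A rise in signal marks genotoxic stress.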

[2] = qHTS assay for small molecule agonists of the p53 signaling pathway - cell viability (AID 651633; calls by dose curve;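 also: p53RE-bla HCT reporter cells with a stable beta-lactamase p53 reporter; nearly all actives have a fitted effect of over 30% in size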); details: p53RE-bla HCT-116 viability, ATP luminescence, 16 h; series mostly up to 83.3 µM
Outline: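 Viability counter-read: CellTiter-Glo luminescence (30 min, room temperature) in the same p53RE-bla plates. These plates had been exposed to compounds for 16 h at 37 C.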

[3] = qHTS assay for small molecules that induce genotoxicity in human embryonic kidney cells expressing luciferase-tagged ATAD5 - cell viability (AID 651634; calls by dose curve; also: nearly all actives have a fitted effect of over 25% in size; also: potency is read from the fitted curve at half-maximal effect); details: HEK293T ATAD5-luc cells viability, CellTiter-Fluor, 15.5 h; series mostly up to 83.3 µM
Outline: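 HEK293T ATAD5-luc cells, 2,000/well; compound 15.5 hr, 37C/5% CO2; CellTiter-Fluor 30 min, 37C; fluorescence read.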

[4] = qHTS assay for small molecule disruptors of the mitochondrial membrane potential - cell viability (AID 720634; calls by dose curve;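 also: human HepG2 liver cancer cells; nearly all actives have a fitted effect of over 20% in size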); details: HepG2 viability, ATP luminescence (CellTiter-Glo), 1 h; series mostly up to 83.2 µM
Outline: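 Luminescence from CellTiter-Glo (ATP content) gave viability in HepG2 cells, read in the same wells as the MMP dye assay after 1 hr compound exposure at 37 C.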

[5] = qHTS assay to test for compound auto fluorescence at 590 nm (red) in HepG2 cells (AID 720674); details: HepG2 autofluorescence, red 540/590 nm, 1 h; series mostly up to 46 µM
Outline: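 We screened compounds on adherent HepG2 cells, incubating them for an hour at 37 C in 5% CO2 before reading emission at 590 nm under 540 nm excitation; values reflect equivalence to Rose Bengal sodium fluorescence.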

[6] = qHTS assay to test for compound auto fluorescence at 460 nm (blue) in HEK293 cells (AID 720678); details: blue autofluorescence 405/460 nm; series mostly up to 46 µM
Outline: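 Intrinsic compound fluorescence is recorded in live HEK293 cultures after overnight incubation at 37C, 5% CO2, using excitation 405 nm and emission 460 nm. Values are referenced to triamterene.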

[7] = qHTS assay to test for compound auto fluorescence at 590 nm (red) in HEK293 cells (AID 720679); details: red autofluorescence 540/590 nm; series mostly up to 46 µM
Outline: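 Red autofluorescence, HEK293 cells: 2,000 cells/well; attach 4-5 hr 37C; add 23 nL cpd or DMSO; incubate o/n 37C 5% CO2; read Ex540/Em590; Rose Bengal sodium reference.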

[8] = qHTS assay to test for compound auto fluorescence at 535 nm (green) in HEK293 cells (AID 720680); details: green autofluorescence 485/535 nm; series mostly up to 46 µM; also: potency is read from the fitted curve at half-maximal effect
[9] = qHTS assay to test for compound auto fluorescence at 460 nm (blue) in HEK293 cell free culture (AID 720681); details: cell-free medium, autofluorescence 405/460 nm (blue); series mostly up to 46 µM
Outline: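 Blue fluorescence (Ex 405/Em 460 nm, triamterene-equivalent) was read immediately after pin transfer of compound or DMSO into medium (DMEM, 10% FBS) without cells.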

[10] = qHTS assay to test for compound auto fluorescence at 535 nm (green) in HEK293 cell free culture (AID 720682); details: cell-free medium, green autofluorescence 485/535 nm; series mostly up to 46 µM; also: potency is read from the fitted curve at half-maximal effect
Outline: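 DMEM + 10% FBS, cell-free; cpd or DMSO pinned in; Ex485/Em535 read; output as fluorescein-equivalent signal.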

[11] = qHTS assay to identify small molecule antagonists of the glucocorticoid receptor (GR) signaling pathway - cell viability counter screen (AID 720693); details: GR-bla HeLa viability, CellTiter-Glo luminescence, 18 h, with 5 nM dexamethasone present; series mostly up to 58.5 µM; also: nearly all actives have a fitted effect of over 55% in size
[12] = qHTS assay to identify small molecule antagonists of the estrogen receptor alpha (ER-alpha) signaling pathway - cell viability counter screen (AID 743074; calls by dose curve;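 also: HEK293 cells carrying ER-alpha-UAS-bla reporter stimulated with 17beta-estradiol; nearly all actives have a fitted effect of over 45% in size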); details: ERalpha-bla HEK293 viability, CellTiter-Glo luminescence, 18 h; series mostly up to 69.4 µM
Aromatase (Homo sapiens) = Aromatase (Homo sapiens) (UniProt P11511); assay: qHTS assay to identify aromatase inhibitors (AID 743083); details: MCF-7 aro ERE, testosterone-driven ERE luciferase, 24 h; series mostly up to 70.3 µM; also: nearly all actives have a fitted effect of over 55% in size
[13] = qHTS assay to identify aromatase inhibitors - cell viability counter screen (AID 743084); details: MCF-7 aro ERE viability, CellTiter-Fluor, 24 h; series mostly up to 70.3 µM;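 also: cells stimulated with testosterone during compound exposure; nearly all actives have a fitted effect of over 55% in size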; also: potency is read from the fitted curve at half-maximal effect
[14] = qHTS assay to identify small molecule that activate the aryl hydrocarbon receptor (AhR) signaling pathway - cell viability counter screen (AID 743086); details: HepG2-AhR-luc viability, CellTiter-Fluor, 24 h; series mostly up to 70.3 µM; also: nearly all actives have a fitted effect of over 45% in size; also: potency is read from the fitted curve at half-maximal effect
Outline: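 Cytotoxicity counter screen: CellTiter-Fluor signal (30 min, 37 C) in 4000 HepG2 cells/well carrying the DRE-luciferase reporter, following 24 h compound exposure at 37 C.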

[15] = qHTS assay to identify small molecule phospholipidosis (PLD) inducers (AID 1259344; active = well fitted curve in the direction sought with a large enough effect; an effect the other way counts as inactive or inconclusive); details: HepG2 phospholipidosis, LipidTOX Red imaging, 24 h; series mostly up to 38.3 µM
Outline: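 Phospholipid accumulation was scored by imaging: fixed, Hoechst-counterstained HepG2 cells stained with LipidTOX Red after 24 h compound exposure at 37 C. Read-outs were pit count and pit intensity per well or per cell, with amiodarone and DMSO controls.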

[16] = qHTS assay to test for compound auto fluorescence at 590 nm (red) in HEK293 cell free culture (AID 720683); details: cell-free medium autofluorescence, Ex540/Em590 red; series mostly up to 46 µM
Outline: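 Red-channel autofluorescence of compounds in culture medium (DMEM, 10% FBS), no cells, measured at 540/590 nm. Rose Bengal sodium is the reference fluorophore for equivalence.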

[17] = qHTS assay for identifying genotoxic compounds that show differential cytotoxicity against isogenic chicken DT40 cell lines with known DNA damage response pathways - Rad54/Ku70 mutant cell line (AID 743015); details: DT40 Rad54/Ku70 mutant viability, CellTiter-Glo, 40 h; series mostly up to 66.8 µM; also: nearly all actives have a fitted effect of over 60% in size; also: potency is read from the fitted curve at half-maximal effect
[18] = target: Aryl hydrocarbon receptor (Homo sapiens) (UniProt P35869); assay: qHTS assay to identify small molecule that activate the aryl hydrocarbon receptor (AhR) signaling pathway (AID 743085); details: HepG2 AhR-luc (HG2L7.5c1), luciferase, 24 h; series mostly up to 70.3 µM;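 also: HG2L7.5c1 human HepG2 liver cells with stably integrated DRE-driven firefly reporter; nearly all actives have a fitted effect of over 15% in size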
Outline: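 A multiplexed format paired cell viability (CellTiter-Fluor fluorescence) with AhR-dependent luciferase output (ONE-Glo luminescence) in the same wells of HepG2 DRE-luc cells after 24 h compound exposure at 37C.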
% is scaled to controls: 0 for no effect and ±100 for the full control effect; tags tell the direction and shape of the fitted curve or compound fluorescence and quenching.

Chain of Aryl hydrocarbon receptor (Homo sapiens) (P35869 whole entry, looked up): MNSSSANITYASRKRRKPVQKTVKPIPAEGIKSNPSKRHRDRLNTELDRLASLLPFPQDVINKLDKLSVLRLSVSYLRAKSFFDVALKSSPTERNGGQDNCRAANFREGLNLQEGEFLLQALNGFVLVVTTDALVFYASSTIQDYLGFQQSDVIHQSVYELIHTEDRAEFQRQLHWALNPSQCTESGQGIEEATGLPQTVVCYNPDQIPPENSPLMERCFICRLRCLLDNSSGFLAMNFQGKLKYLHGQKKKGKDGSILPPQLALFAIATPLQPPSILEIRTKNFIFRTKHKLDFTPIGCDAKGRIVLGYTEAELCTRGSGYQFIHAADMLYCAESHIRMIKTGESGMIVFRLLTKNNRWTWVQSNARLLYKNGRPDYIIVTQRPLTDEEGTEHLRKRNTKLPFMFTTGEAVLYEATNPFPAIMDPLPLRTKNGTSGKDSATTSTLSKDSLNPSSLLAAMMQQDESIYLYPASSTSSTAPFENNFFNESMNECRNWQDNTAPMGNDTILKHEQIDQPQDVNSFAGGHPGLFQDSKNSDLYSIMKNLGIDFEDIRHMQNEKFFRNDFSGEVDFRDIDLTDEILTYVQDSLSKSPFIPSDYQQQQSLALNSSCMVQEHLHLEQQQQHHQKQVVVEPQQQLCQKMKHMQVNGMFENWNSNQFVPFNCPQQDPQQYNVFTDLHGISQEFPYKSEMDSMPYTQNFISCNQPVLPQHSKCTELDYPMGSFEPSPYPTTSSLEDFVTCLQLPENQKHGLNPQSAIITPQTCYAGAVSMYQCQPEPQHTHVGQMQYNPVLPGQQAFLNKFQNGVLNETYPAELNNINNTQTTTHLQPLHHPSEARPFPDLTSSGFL
Chain of Aromatase (Homo sapiens) (P11511 whole entry, looked up): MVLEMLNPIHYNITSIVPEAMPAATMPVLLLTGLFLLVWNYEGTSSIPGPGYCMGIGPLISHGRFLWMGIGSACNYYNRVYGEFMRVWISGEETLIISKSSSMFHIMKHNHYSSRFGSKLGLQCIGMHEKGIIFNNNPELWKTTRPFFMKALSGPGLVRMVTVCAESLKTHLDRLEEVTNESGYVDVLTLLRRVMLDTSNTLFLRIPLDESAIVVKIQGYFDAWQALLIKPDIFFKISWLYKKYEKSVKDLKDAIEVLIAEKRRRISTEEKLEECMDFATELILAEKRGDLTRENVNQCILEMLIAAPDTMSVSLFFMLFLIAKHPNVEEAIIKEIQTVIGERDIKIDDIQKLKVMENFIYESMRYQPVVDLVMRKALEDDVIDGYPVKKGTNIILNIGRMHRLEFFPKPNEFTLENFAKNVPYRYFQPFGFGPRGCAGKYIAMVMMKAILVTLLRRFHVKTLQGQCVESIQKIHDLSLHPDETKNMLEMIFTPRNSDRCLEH

CCN(CC)C(=O)N[C@H]1C[C@@H]2c3cccc4[nH]cc(c34)C[C@H]2N(C)C1
inactive: Potency [1] | Potency [2] | Potency [3] | Potency [4] | outcome [5] | Potency [6] | outcome [7] | Potency [8] | Potency [9] | Potency [10] | Potency [11] | Potency [12] | Potency (Aromatase (Homo sapiens)) | Potency [13] | Potency [14] | Potency [15]

C=C[C@H]1CN2CC[C@H]1C[C@H]2[C@H](OC(=O)OCC)c1ccnc2ccc(OC)cc12
inactive: Potency [1] | Potency [2] | Potency [3] | Potency [4] | outcome [5] | Potency [6] | outcome [7] | Potency [8] | Potency [9] | Potency [10] | outcome [16] | Potency [11] | Potency [17] | Potency (Aromatase (Homo sapiens)) | Potency [13] | Potency [14] | Potency [15]

C/C=C(\CC)C(=O)NC(N)=O
inactive: Potency [1] | Potency [2] | Potency [3] | Potency [4] | outcome [5] | Potency [6] | outcome [7] | Potency [8] | Potency [9] | Potency [10] | outcome [16] | Potency [11] | Potency [17] | Potency [12] | Potency (Aromatase (Homo sapiens)) | Potency [13] | Potency [18] | Potency [14] | Potency [15]

N#CC(C#N)=Cc1cc(O)c(O)c(O)c1
active: Potency [3] 29.8 µM | Potency [17] 21.1 µM | Potency [13] 26.6 µM | Potency [14] 13.3 µM
inactive: Potency [1] | Potency [2] | Potency [4] | outcome [5] | Potency [6] | outcome [7] | Potency [8] | Potency [9] | Potency [10] | Potency [11] | Potency [12] | Potency [15]

C[C@]12CCC(=O)C[C@@H]1CC[C@@H]1[C@@H]2CC[C@@]2(C)[C@H]1CC[C@]2(C)O
inactive: Potency [1] | Potency [3] | Potency [4] | outcome [5] | Potency [6] | outcome [7] | Potency [8] | Potency [9] | Potency [10] | Potency [11] | Potency [17] | Potency [12] | Potency (Aromatase (Homo sapiens)) | Potency [13] | Potency [18] | Potency [14] | Potency [15]

COC(=O)[C@@H]1[C@H]2CC[C@@H](C[C@H]1OC(=O)c1ccccc1)N2C
inactive: Potency [1] | Potency [2] | Potency [3] | Potency [4] | outcome [5] | Potency [6] | outcome [7] | Potency [8] | Potency [9] | Potency [10] | outcome [16] | Potency [11] | Potency [17] | Potency [12] | Potency (Aromatase (Homo sapiens)) | Potency [13] | Potency [18] | Potency [14] | Potency [15]

CN[C@@]1(c2ccccc2Cl)CCCCC1=O
inactive: Potency [1] | Potency [2] | Potency [3] | Potency [4] | outcome [5] | Potency [6] | outcome [7] | Potency [8] | Potency [9] | Potency [10] | outcome [16] | Potency [11] | Potency [17] | Potency [12] | Potency (Aromatase (Homo sapiens)) | Potency [13] | Potency [18] | Potency [14] | PLD induction [15] -4.46% [at 7.66 µM]

C[C@@H](Cc1ccccc1)NCCC(c1ccccc1)c1ccccc1
inactive: Potency [1] | Potency [2] | Potency [3] | Potency [4] | outcome [5] | Potency [6] | outcome [7] | Potency [8] | Potency [9] | Potency [10] | outcome [16] | Potency [11] | Potency [12] | Potency (Aromatase (Homo sapiens)) | Potency [13] | Potency [18] | Potency [15]
active: Potency [17] 7.17 µM

O=C1OC2(c3cc(Br)c(O)cc3Oc3c2cc(Br)c(O)[c]3[Hg])c2ccccc21 (stereo unspecified)
active: Potency [8] 10 µM [fluorescent] | Potency [10] 10 µM [fluorescent] | Potency [17] 10.1 µM
inactive: Potency [1] | Potency [2] | Potency [3] | Potency [4] | Potency [6] | Potency [9] | Potency [11] | Potency [12] | Potency (Aromatase (Homo sapiens)) | Potency [13] | Potency [14] | Potency [15]

CN1CC[C@@]23CCCC[C@@H]2[C@@H]1Cc1ccc(O)cc13
inactive: Potency [1] | Potency [2] | Potency [3] | Potency [4] | outcome [5] | Potency [6] | outcome [7] | Potency [8] | Potency [9] | Potency [10] | outcome [16] | Potency [11] | Potency [17] | Potency [12] | Potency (Aromatase (Homo sapiens)) | Potency [13] | Potency [18] | Potency [14] | Potency [15]

CN[C@@H](C)Cc1ccccc1
inactive: Potency [1] | Potency [2] | Potency [3] | Potency [4] | outcome [5] | Potency [6] | outcome [7] | Potency [8] | Potency [9] | Potency [10] | outcome [16] | Potency [11] | Potency [17] | Potency [12] | Potency (Aromatase (Homo sapiens)) | Potency [13] | Potency [14] | Potency [15]

CC(=O)[C@@]1(O)CC[C@H]2[C@@H]3CCC4=CC(=O)CC[C@]4(C)C3(F)[C@@H](O)C[C@@]21C (stereo partly specified)
inactive: Potency [1] | Potency [2] | Potency [3] | Potency [4] | outcome [5] | Potency [6] | outcome [7] | Potency [8] | Potency [9] | Potency [10] | outcome [16] | Potency [11] | Potency [17] | Potency [12] | Potency (Aromatase (Homo sapiens)) | Potency [13] | Potency [18] | Potency [14] | Potency [15]

C[C@]12CC[C@@H]3c4ccc(OC(=O)N(CCCl)CCCl)cc4CC[C@H]3[C@@H]1CC[C@@H]2OP(=O)(O)O
inactive: Potency [1] | Potency [2] | Potency [3] | Potency [4] | outcome [5] | Potency [6] | outcome [7] | Potency [8] | Potency [9] | Potency [10] | outcome [16] | Potency [11] | Potency [17] | Potency [12] | Potency (Aromatase (Homo sapiens)) | Potency [13] | Potency [18] | Potency [14] | Potency [15]
